7 molecules from PubChem BioAssay (Tox21) can be followed below.

Several values for one entry are separate records, joined by “and”; a condition that tells them apart may be missing. Identical values can stand only once. Inconclusive results are not listed. The source holds several records for some structures; these can differ, active in one and inactive in another. Activity calls are given as the source filed them. Unless noted, calls come from the whole dose curve; as a rule, active = well fitted curve in the direction sought with a large enough effect in the repeat runs; inconclusive = weak or mixed curves; inactive = no such curve, though single readings can be large; an effect the other way counts as inactive or inconclusive.

Assay [1] is described as follows: Caspase-3/7 induction in HepG2 cells by small molecules, qHTS assay (AID 1346978). Note: nearly all actives have a fitted effect of over 15% in size. Note: potency is the fitted concentration of half-maximal effect. Summed up:
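Wild-type HepG2 cells, 2,000/well, settled 5 hr at 37 C and 5% CO2, then compound-treated for 17 hr; caspase-3/7 activity read by luminescent Caspase-Glo 3/7 after 30 min at room temperature.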
For orientation: qHTS replaces the single test concentration by a dilution series.

Assay [2] in a line: Caspase-3/7 induction in CHO-K1 cells by small molecules, qHTS cell viability counter screen (AID 1346979). Note: nearly all actives have a fitted effect of over 35% in size. Note: potency is the fitted concentration of half-maximal effect. The method, boiled down: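 Viability readout by fluorescence (CellTiter-Fluor) on wild-type CHO-K1 cells exposed for 16hr at 37C and 5% CO2 to compounds delivered in DMSO; reagent incubated 1hr before reading.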
The nature of assay [3]: Caspase-3/7 induction in CHO-K1 cells by small molecules, qHTS assay (AID 1346980). Note: nearly all actives have a fitted effect of over 15% in size. The method, boiled down: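 Wild-type CHO-K1 cells exposed to compounds for 17hr at 37 C, 5% CO2. Caspase-3/7 activity then measured by Caspase-Glo 3/7 luminescence after 30min at room temperature.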
Assay [4] in a line: Caspase-3/7 induction in HepG2 cells by small molecules, qHTS cell viability counter screen (AID 1346981). For activity change, negative = cytotoxicity: series mostly up to about 92 µM. Note: nearly all actives have a fitted effect of over 30% in size. Note: potency is the fitted concentration of half-maximal effect. The method, boiled down: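 Cell viability is measured as a cytotoxicity counter screen alongside the Caspase-Glo 3/7 readout in identical wells. Wild-type HepG2 cells are treated with test compounds for 16 hr at 37 C before CellTiter-Fluor addition and a 1-hr incubation.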

In assay [5] the target is Nuclear receptor subfamily 1 group I member 2 (Homo sapiens) (UniProt O75469). Briefly: Human pregnane X receptor (PXR) small molecule agonists, qHTS assay (AID 1346982). Note: nearly all actives have a fitted effect of over 35% in size. Note: potency is the fitted concentration of half-maximal effect. Summed up: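 Cells: HepG2 stably carrying PXR-Luc. Medium held 5% charcoal-stripped FBS. Compounds in DMSO added after 5 hr plating, incubated 24 hr, then luminescence quantified with ONE-Glo.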
The target of assay [6] is Acetylcholinesterase (Homo sapiens) (UniProt P22303). The assay is described as follows: Acetylcholinesterase (AChE) small molecule antagonists: colormetric cell-based qHTS assay (AID 1347395; calls by dose curve; note: nearly all actives have a fitted effect of over 30% in size; note: potency is the fitted concentration of half-maximal effect). The method, boiled down: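 Homogeneous whole-cell format. SH-SY5Y cells seeded overnight, dosed with compound (30 min, 37 C, 5% CO2), then given DTNB/acetylthiocholine cocktail for 90 min at 37 C; colorimetric signal.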

For assay [7] the target is unchanged. The assay is described as follows: Acetylcholinesterase (AChE) small molecule antagonists: enzyme-based qHTS assay (AID 1347397; calls by dose curve; note: nearly all actives have a fitted effect of over 55% in size; note: potency is the fitted concentration of half-maximal effect). The settings on record: Potency: AChE enzyme activity inhibition. Summed up: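 Colorimetric DTNB read-out of thiocholine released from acetylthiocholine by recombinant human AChE (50 mU/mL as dispensed). Compounds were preincubated 30 min at RT before substrate/DTNB addition, with a 10 min RT reaction.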

For assay [8] the target is unchanged. Briefly: Acetylcholinesterase (AChE) small molecule antagonists: fluorescence cell-based qHTS assay (AID 1347398; calls by dose curve; note: nearly all actives have a fitted effect of over 50% in size; note: potency is the fitted concentration of half-maximal effect). The settings on record: Potency: AChE activity. Summed up:
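SH-SY5Y, 2,000 cells/well, attached overnight; cmpd 30 min 37 C; acetylthiocholine/Thiolite Green cocktail 40 min RT; fluorescence Ex/Em 490/520 nm.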

Assay [9] shares this target. Briefly: Acetylcholinesterase (AChE) small molecule antagonists: enzyme-based qHTS assay with human liver microsomes (AID 1347399; calls by dose curve; note: nearly all actives have a fitted effect of over 60% in size). The settings on record: Potency: qHTS inhibition. The method, boiled down: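 Recombinant human AChE (50 mU/mL in the enzyme mix) and human liver microsomes (0.25 mg/mL final) were preincubated with compound and NADPH (0.25 mg/mL final) for 30 min at 37 C. Acetylthiocholine/DTNB was then added; thiocholine was read colorimetrically after 10 min at room temperature.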

For assay [10], the target named is Cytochrome P450 2D6 (Homo sapiens) (UniProt P10635). The assay is described as follows: Cytochrome P450 Family 2 Subfamily D Member 6 (CYP2D6) small molecule antagonists: luciferase reporter qHTS assay (AID 1671196). For activity change, negative = inhibition: series mostly up to about 120 µM. Note: nearly all actives have a fitted effect of over 50% in size. Note: potency is the fitted concentration of half-maximal effect. The method, boiled down:
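Enzyme and proluciferin substrate were first combined with test chemical for 10 min at room temperature. Adding NADPH regeneration solution started a 1 h reaction, stopped with luciferin detection reagent and read by luminescence 20 min later.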

Assay [11] deals with Cytochrome P450 2C19 (Homo sapiens) (UniProt P33261). Briefly: Cytochrome P450 Family 2 Subfamily C Member 19 (CYP2C19) small molecule antagonists: luciferase reporter qHTS assay (AID 1671197). For activity change, negative = inhibition: series mostly up to about 120 µM. Note: nearly all actives have a fitted effect of over 65% in size. Note: potency is the fitted concentration of half-maximal effect. The method, boiled down: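 P450-Glo CYP2C19 screening system; proluciferin substrate; DMSO compound stocks; 10 min RT preincubation; NADPH regeneration, 1 h at 37C; luciferin detection reagent, 20 min RT; luminescence as RLU.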
On the technique in general: In a reporter assay the amount or activity of a reporter protein is the signal.

For assay [12], the target named is Cytochrome P450 2C9 (Homo sapiens) (UniProt P11712). The assay is described as follows: Cytochrome P450 Family 2 Subfamily C Member 9 (CYP2C9) small molecule antagonists: luciferase reporter qHTS assay (AID 1671198). For activity change, negative = inhibition: series mostly up to about 120 µM. Note: nearly all actives have a fitted effect of over 50% in size. Note: potency is the fitted concentration of half-maximal effect. Summed up:
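P450-Glo proluciferin substrate with CYP2C9 enzyme; 10 min RT preincubation, then NADPH regeneration 1 h at 37C; luciferin detection reagent 20 min RT, luminescence in relative luminescence units.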

Assay [13] addresses Voltage-gated inwardly rectifying potassium channel KCNH2 (Homo sapiens) (UniProt Q12809). Briefly: Human Ether-a-go-go-Related Gene (hERG) channel small molecule antagonists: fluorescence cell-based qHTS assay (AID 1671200).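 For activity change, negative = inhibition: hERG-expressing U2OS cells given a thallium stimulus after FluxOR II dye loading; series mostly up to about 77 µM.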 Note: nearly all actives have a fitted effect of over 50% in size. Note: potency is the fitted concentration of half-maximal effect. Summed up:
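Thallium served as the potassium surrogate; its influx into dye-loaded U2OS cells carrying the channel was measured by fluorescence over 2 min.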
On the technique in general: Block of hERG is tested as a sign of cardiac risk.

For assay [14], the target named is Cytochrome P450 3A4 (Homo sapiens) (UniProt P08684). Briefly: Cytochrome P450 Family 3 Subfamily A Member 4 (CYP3A4) small molecule antagonists: luciferase reporter qHTS assay (AID 1671201). For activity change, negative = inhibition: series mostly up to about 120 µM. Note: nearly all actives have a fitted effect of over 50% in size. Note: potency is the fitted concentration of half-maximal effect. Summed up: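 Relative luminescence units after 20 min with luciferin detection reagent served as read-out. Beforehand, CYP3A4 turned over a proluciferin substrate for 1 h at room temperature with NADPH regeneration, following 10 min compound preincubation.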

Assay [15] concerns the target Cytochrome P450 1A2 (Homo sapiens) (UniProt P05177). The assay is described as follows: Cytochrome P450 Family 1 Subfamily A Member 2 (CYP1A2) small molecule antagonists: luciferase reporter qHTS assay (AID 1671199). For activity change, negative = inhibition: series mostly up to about 120 µM. Note: nearly all actives have a fitted effect of over 50% in size. Note: potency is the fitted concentration of half-maximal effect. Summed up:
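Compounds were incubated with CYP1A2 and a luminogenic proluciferin substrate for 10 min at room temperature before the reaction was started with NADPH regeneration solution. After 1 h, detection reagent was added and light output, proportional to CYP activity, was recorded.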
% is set by controls: 0 for no effect and ±100 for the full control effect.

Cytochrome P450 2C9 (Homo sapiens), sequence (P11712 whole entry, looked up): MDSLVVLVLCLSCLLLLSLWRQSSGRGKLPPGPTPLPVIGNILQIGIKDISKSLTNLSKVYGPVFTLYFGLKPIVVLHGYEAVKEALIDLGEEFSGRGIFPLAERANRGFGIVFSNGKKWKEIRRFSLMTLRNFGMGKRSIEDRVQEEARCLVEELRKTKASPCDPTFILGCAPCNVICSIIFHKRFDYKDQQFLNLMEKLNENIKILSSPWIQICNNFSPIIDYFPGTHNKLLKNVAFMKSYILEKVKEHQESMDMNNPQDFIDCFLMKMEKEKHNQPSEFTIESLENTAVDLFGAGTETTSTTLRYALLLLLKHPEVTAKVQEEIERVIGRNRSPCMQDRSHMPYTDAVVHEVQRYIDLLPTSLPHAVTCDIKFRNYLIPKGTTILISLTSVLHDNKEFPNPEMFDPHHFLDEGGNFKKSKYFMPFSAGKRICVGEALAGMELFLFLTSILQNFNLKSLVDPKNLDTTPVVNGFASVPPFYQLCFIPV
Cytochrome P450 2D6 (Homo sapiens), sequence (P10635 whole entry, looked up): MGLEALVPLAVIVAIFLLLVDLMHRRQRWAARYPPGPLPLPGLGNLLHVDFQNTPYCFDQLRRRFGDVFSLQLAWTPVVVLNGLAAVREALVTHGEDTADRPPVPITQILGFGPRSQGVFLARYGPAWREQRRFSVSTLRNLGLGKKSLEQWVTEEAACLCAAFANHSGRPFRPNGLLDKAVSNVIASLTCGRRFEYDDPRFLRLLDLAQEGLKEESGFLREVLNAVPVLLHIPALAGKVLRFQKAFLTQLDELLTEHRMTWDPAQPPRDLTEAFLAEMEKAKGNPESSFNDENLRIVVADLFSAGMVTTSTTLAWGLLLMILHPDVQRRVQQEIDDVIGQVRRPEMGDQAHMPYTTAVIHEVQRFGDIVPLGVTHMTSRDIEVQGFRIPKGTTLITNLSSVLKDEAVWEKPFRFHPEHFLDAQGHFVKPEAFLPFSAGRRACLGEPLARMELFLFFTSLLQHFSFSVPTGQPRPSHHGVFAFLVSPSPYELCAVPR
Cytochrome P450 1A2 (Homo sapiens), sequence (P05177 whole entry, looked up): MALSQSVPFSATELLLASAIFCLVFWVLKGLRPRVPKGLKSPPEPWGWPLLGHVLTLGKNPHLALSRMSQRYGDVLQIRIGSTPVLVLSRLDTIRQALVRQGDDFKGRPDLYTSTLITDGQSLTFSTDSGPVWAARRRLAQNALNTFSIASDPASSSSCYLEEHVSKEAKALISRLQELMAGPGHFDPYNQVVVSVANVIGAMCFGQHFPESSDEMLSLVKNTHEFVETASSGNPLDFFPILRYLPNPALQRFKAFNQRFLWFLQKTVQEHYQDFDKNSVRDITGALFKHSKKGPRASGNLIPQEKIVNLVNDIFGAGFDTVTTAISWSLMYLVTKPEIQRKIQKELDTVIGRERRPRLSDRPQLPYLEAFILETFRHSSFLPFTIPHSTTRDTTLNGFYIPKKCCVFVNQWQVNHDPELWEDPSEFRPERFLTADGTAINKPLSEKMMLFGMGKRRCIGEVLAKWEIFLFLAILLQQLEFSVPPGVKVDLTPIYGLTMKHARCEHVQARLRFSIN
Acetylcholinesterase (Homo sapiens), sequence (P22303 whole entry, looked up): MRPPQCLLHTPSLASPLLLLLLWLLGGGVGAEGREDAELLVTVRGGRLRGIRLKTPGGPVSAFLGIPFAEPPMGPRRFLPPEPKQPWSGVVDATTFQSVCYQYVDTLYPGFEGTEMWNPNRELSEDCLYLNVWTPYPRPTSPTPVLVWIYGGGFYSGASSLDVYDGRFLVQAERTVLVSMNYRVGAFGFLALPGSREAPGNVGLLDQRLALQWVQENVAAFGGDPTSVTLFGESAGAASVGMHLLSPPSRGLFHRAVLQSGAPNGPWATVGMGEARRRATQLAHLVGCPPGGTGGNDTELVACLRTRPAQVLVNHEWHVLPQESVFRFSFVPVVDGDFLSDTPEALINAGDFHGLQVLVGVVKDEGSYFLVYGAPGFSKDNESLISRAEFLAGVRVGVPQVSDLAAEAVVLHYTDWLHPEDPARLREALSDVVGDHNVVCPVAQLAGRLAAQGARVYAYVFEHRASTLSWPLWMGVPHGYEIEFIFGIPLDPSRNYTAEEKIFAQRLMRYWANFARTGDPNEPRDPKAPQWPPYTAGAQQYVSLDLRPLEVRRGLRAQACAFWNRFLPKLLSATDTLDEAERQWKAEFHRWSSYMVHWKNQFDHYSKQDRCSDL
Voltage-gated inwardly rectifying potassium channel KCNH2 (Homo sapiens), sequence (Q12809 whole entry, looked up): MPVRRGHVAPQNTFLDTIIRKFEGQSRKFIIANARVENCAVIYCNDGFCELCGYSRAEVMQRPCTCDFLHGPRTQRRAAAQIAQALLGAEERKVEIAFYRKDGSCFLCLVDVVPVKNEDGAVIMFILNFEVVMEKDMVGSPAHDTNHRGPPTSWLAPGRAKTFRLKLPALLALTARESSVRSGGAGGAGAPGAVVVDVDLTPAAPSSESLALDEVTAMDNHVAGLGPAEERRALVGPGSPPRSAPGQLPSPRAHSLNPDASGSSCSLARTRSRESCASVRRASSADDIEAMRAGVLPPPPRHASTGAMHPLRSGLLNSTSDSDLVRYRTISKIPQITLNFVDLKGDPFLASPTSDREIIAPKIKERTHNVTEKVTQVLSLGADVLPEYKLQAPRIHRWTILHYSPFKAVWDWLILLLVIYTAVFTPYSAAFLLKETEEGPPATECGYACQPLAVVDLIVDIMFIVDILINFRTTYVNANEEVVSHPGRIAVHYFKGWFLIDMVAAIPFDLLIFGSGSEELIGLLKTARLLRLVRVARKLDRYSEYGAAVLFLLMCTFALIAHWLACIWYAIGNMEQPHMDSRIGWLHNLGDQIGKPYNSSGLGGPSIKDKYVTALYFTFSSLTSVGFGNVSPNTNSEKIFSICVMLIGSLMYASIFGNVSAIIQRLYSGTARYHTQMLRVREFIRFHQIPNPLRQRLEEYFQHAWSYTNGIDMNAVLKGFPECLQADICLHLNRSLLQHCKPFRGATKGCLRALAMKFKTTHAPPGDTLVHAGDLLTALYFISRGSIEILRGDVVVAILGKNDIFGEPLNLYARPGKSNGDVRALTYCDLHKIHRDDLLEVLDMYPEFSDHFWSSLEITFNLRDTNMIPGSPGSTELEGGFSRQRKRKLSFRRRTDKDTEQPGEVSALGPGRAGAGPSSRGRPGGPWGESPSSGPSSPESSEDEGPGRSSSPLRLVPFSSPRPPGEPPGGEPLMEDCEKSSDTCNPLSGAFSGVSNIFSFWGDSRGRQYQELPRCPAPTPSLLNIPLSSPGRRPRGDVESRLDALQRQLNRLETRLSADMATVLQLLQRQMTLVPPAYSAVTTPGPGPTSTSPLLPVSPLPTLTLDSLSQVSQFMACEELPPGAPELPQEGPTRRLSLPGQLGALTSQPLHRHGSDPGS
Nuclear receptor subfamily 1 group I member 2 (Homo sapiens), sequence (O75469 whole entry, looked up): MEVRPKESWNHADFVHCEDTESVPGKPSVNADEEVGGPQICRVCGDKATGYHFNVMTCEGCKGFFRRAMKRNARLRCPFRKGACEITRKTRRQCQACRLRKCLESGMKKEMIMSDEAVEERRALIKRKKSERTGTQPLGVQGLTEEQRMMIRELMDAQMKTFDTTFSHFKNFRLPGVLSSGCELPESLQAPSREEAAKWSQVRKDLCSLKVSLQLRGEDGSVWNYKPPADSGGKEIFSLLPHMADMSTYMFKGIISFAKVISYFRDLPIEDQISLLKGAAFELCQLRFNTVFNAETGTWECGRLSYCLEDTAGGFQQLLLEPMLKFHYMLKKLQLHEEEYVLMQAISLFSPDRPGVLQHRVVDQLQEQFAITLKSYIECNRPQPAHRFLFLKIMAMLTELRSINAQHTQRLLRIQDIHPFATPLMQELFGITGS
Cytochrome P450 2C19 (Homo sapiens), sequence (P33261 whole entry, looked up): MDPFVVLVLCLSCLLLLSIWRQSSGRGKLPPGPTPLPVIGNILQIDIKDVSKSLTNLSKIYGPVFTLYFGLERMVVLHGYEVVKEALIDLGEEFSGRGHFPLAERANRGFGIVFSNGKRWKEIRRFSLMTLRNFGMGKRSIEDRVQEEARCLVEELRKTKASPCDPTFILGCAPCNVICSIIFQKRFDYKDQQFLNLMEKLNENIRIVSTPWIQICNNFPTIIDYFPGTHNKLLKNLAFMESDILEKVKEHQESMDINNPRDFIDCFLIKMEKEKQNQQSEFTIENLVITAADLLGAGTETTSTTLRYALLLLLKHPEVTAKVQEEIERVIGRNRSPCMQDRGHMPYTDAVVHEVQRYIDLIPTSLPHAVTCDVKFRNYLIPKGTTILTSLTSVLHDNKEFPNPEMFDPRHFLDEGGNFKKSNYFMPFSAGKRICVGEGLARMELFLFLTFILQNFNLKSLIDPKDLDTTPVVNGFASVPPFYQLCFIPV
Cytochrome P450 3A4 (Homo sapiens), sequence (P08684 whole entry, looked up): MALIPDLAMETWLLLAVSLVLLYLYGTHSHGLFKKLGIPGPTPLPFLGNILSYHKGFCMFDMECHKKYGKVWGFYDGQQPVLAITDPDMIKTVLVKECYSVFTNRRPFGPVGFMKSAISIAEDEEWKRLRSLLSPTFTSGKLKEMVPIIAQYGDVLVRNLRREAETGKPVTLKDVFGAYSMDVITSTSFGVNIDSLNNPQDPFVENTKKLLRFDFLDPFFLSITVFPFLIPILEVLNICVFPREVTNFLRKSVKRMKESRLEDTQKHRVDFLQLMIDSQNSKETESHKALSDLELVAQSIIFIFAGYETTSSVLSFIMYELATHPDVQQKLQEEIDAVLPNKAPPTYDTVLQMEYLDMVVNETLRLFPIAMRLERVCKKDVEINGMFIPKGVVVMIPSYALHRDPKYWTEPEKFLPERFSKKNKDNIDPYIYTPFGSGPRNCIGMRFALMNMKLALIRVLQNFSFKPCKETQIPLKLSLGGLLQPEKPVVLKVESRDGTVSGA

As to `ClCBr`, the Potency entry in assay [1], in assay [2], in assay [3], in [4], in assay [5] and in assay [6] was “inactive” throughout. Also, the Potency result in assay [7], in assay [8], in assay [9], in [10], in assay [11] and in assay [12] was “inactive” throughout. Besides, the Potency entry in assay [13] and in assay [14] was “inactive” each time.

Turning to `CCCCCCCCCCCCCCn1cc[n+](C)c1`, the Potency in assay [1] was 43.4 µM (active) and inactive; in assay [2], 4.34 µM (active) and 8.54 µM (active) and 61.1 µM (active); in assay [4], 61.3 µM (active) and 67.8 µM (active) and 54.4 µM (active); in assay [5], 3.86 µM (active) and 4.28 µM (active) and 21.7 µM (active); in assay [6] it was 63.4 µM (active) and 70.2 µM (active) and inactive; in assay [7], 50.4 µM (active) and 70.2 µM (active) and inactive. For the same molecule, the Potency is 20.1 µM (active) and 31.4 µM (active) and inactive in [8]; 1.13 µM (active) and 1.25 µM (active) in [10]; 40 µM (active) and 78.8 µM (active) in assay [11]; 11.3 µM (active) in assay [12]; 40 µM (active) and 62.6 µM (active) in [15]; 3.9 µM (active) and 6.84 µM (active) and inactive in assay [13]. Also, the Potency in [14] is 40 µM (active). The Potency result in assay [3] and in assay [9] was “inactive” each time.

For `Clc1c(Cl)c(Cl)c(Cl)c(Cl)c1Cl`, the caspase activation in assay [1] was -1.49% [at 8.39 µM] (inactive). The activity change, negative = cytotoxicity in assay [2] was 0.636% [at 8.39 µM] (inactive); in [4] it was -1.11% [at 8.39 µM] (inactive). In assay [3], the caspase-3/7 activation was 0.528% [at 8.39 µM] (inactive). For the same molecule, in [5], the activation was -14.4% [at 8.39 µM] (inactive). The activity, negative = inhibition in [6] was -1.38% [at 10.5 µM] (inactive). Also, the activity change, negative = inhibition in assay [7] is -1.5% [at 10.5 µM] (inactive); in [8], 3.1% [at 10.5 µM] (inactive); in assay [9] it was 0% [at 10.5 µM] (inactive); in assay [10], -7.24% [at 10.5 µM] (inactive); in assay [11], 17.2% [at 10.5 µM] (inactive); in assay [12] it was -2.13% [at 10.5 µM] (inactive). In addition, the activity change, negative = inhibition was 10.1% [at 6.97 µM] (inactive) in [13] and 4.21% [at 10.5 µM] (inactive) in [14].

As for `O=S(=O)(NS(=O)(=O)C(F)(F)F)C(F)(F)F`, the Potency entry in [1], in [3], in assay [4], in assay [6], in assay [7] and in [8] was “inactive” in each case. Besides, in [9], the Potency entry is “inactive”. Moreover, the Potency was 48.4 µM (active) in assay [2]; 60.9 µM (active) in [5]; 447 nM (active) in [10]; 39.8 µM (active) in [11]; 6.31 µM (active) in [12]; 44.7 µM (active) in assay [15]. The Potency in [13] was 38.8 µM (active).

On to `[O-][Cl+3]([O-])([O-])O`, for which the Potency result in assay [1], in assay [2], in assay [3], in assay [4], in [5] and in assay [6] was “inactive” throughout. Further, the Potency entry in [7], in assay [8], in assay [9], in assay [10], in assay [11] and in assay [12] was “inactive” in each case. Besides, the Potency result in assay [15], in assay [13] and in [14] was “inactive” in each case.

With `O=[N+]([O-])c1ccc(CCl)cc1`, the Potency result in assay [1], in assay [2], in assay [3], in assay [4], in assay [5] and in assay [6] was “inactive” in each case. Moreover, the Potency entry in assay [7], in [8], in assay [9], in assay [10], in assay [11] and in [12] was “inactive” in each case. For the same molecule, the Potency entry in assay [13] and in [14] was “inactive” throughout.

As for `ClC1(Cl)C2(Cl)C3(Cl)C4(Cl)C(Cl)(Cl)C5(Cl)C3(Cl)C1(Cl)C5(Cl)C24Cl` (stereo not given), the Potency result in assay [1], in assay [2], in [3], in assay [4], in [5] and in assay [6] was “inactive” each time. Moreover, the Potency entry in [7], in assay [8], in [9], in [10], in assay [11] and in assay [15] was “inactive” throughout. In addition, the Potency result in [13] and in [14] was “inactive” each time.
